# “And” between values parts separate entries of the source, which are not always exact repeats. Identical values can stand only once. Counter-ions that a name gives are not always drawn. ± gives the standard deviation of the averaged measurements. The full ranking holds about 2,600 compounds; the median of “MBP+ mature oligodendrocyte number relative to DMSO vehicle control” is about -0.34, and the highest 2% start at about 13. The full list was thinned out, with the highest values kept by preference.
# Test system: jimpy (Plp1 jimpy) mouse iPSC-derived oligodendrocyte progenitor cells
# Test: MBP+ mature oligodendrocyte number relative to DMSO vehicle control (SDs above negative control mean); higher = more surviving jimpy oligodendrocytes (rescue)
# Settings: 10 µM; 3 days
# Procedure: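 Primary phenotypic screen of >3,000 bioactive compounds (Selleck L1700 and Sigma LO1280 libraries) at a single dose of 10 µM. Compounds were added to jimpy (Plp1 mutant) mouse iPSC-derived OPCs at the start of thyroid hormone-induced oligodendrocyte differentiation, one well per compound in 384-well plates. After 3 days cells were stained for MBP, Sox10 and DAPI and imaged with an Operetta system. MBP+ oligodendrocyte number and total cell number were expressed as the number of SDs above the mean of the DMSO negative control on the same plate (n=16 control wells per plate). Hits were defined as >=4 SD for oligodendrocytes and >=2 SD for total cells.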
row,Compound,MBP+ mature oligodendrocyte number
1,O=C1Cc2cc(CCN3CCN(c4nsc5ccccc45)CC3)c(Cl)cc2N1 [Ziprasidone HCl],21.9
2,O=C1CCc2ccc(OCCCCN3CCN(c4cccc(Cl)c4Cl)CC3)cc2N1 [Aripiprazole],5.11
3,O=C1Cc2cc(CCN3CCN(c4nsc5ccccc45)CC3)c(Cl)cc2N1 [Ziprasidone hydrochloride monohydrate],11.7
4,COc1ccc(-c2oc3c(CC=C(C)C)c(O)cc(O)c3c(=O)c2O)cc1 [Icaritin],-3.18
5,COc1cc(N2CCC(N3CCN(C)CC3)CC2)ccc1Nc1ncc(Cl)c(Nc2ccccc2S(=O)(=O)C(C)C)n1,< -6.7
6,Cn1cnc2c(NCc3ccccc3)nc(NCCO)nc21 [Olomoucine],1.83
7,CC(C)NCC(O)c1ccc(O)c(O)c1 (racemic) [(±)-Isoproterenol hydrochloride],0.225
8,Nc1cc2c(ncn2CCOCP(=O)(O)O)c(=O)[nH]1 [PMEG hydrate],-1.5
9,O.O=[Si]=O.O=[Si]=O.O=[Si]=O.O=[Si]=O.[O]=[Mg].[O]=[Mg].[O]=[Mg],-1.01
10,NC(N)=N/N=C/c1ccccc1Cl [Sephin-1],1.29
11,CCC(C)(C)c1ccc(CC(C)CN2C[C@@H](C)O[C@@H](C)C2)cc1 (stereo partly specified) [Amorolfine HCl],28.8
12,Fc1ccc2[nH]c(CN3CCN(c4ccccn4)CC3)cc2c1,-1.89
13,O=C(O)CCCCC1CCSS1 (racemic) [(±)-alpha-Lipoic Acid],-1.6
14,O=C(O)Cc1cccc(OCCCN(Cc2cccc(C(F)(F)F)c2Cl)CC(c2ccccc2)c2ccccc2)c1,24.5
15,CN(CCCOc1ccc(Cc2ccccc2)cc1)CCC(=O)O,0.896
16,CC1(C)CCC2=C(O1)c1ccccc1C(=O)C2=O [beta-Lapachone],< -3.97
17,CC1(C)CCC2=C(O1)c1ccccc1C(=O)C2=O [Beta-Lapachone],-6.18
18,CC(C)(Oc1ccc(Cl)cc1)C(=O)O [Clofibric Acid],2.94
19,CCOC(=O)C(C)(C)Oc1ccc(Cl)cc1 [Clofibrate],0.667
20,CC(C)(C)C(=O)C(Oc1ccc(Cl)cc1)n1ccnc1 (stereo unspecified) [Climbazole],38.6
21,C[C@H](CCC(=O)NCCS(=O)(=O)O)[C@H]1CC[C@H]2[C@@H]3[C@H](O)C[C@@H]4C[C@H](O)CC[C@]4(C)[C@H]3C[C@H](O)[C@]12C [Sodium Taurocholate hydrate],-0.433
22,Cc1cc(C)c(CNC(=O)c2cc(-c3ccc(CN4CCOCC4)cc3)cc3c2cnn3C2CCCC2)c(=O)[nH]1,30.2
23,CCN(c1cc(-c2ccc(CN3CCOCC3)cc2)cc(C(=O)NCc2c(C)cc(C)[nH]c2=O)c1C)C1CCOCC1,8.01
24,CCCc1cc(C)[nH]c(=O)c1CNC(=O)c1cc(-c2ccc(N3CCN(C(C)C)CC3)nc2)cc2c1cnn2C(C)C,< -6.35
25,CCc1cc2c(cc1N1CCC(N3CCOCC3)CC1)C(C)(C)c1[nH]c3cc(C#N)ccc3c1C2=O,-2.2
26,NC(=O)[C@@H](CCC(F)(F)F)N(Cc1ccc(-c2ncon2)cc1F)S(=O)(=O)c1ccc(Cl)cc1,4.21

row,Compound,MBP+ mature oligodendrocyte number
1,CCn1c(=O)c2c(nc(/C=C/c3ccc(OC)c(OC)c3)n2C)n(CC)c1=O [Istradefylline],-4.18
2,Cn1cc(C2=C(c3cn(CCCSC(=N)N)c4ccccc34)C(=O)NC2=O)c2ccccc21 [Ro 31-8220 Mesylate],-5.25
3,Cn1cc(C2=C(c3ccc(Cl)cc3Cl)C(=O)NC2=O)c2ccccc21,22.4 and 12.6
4,Cn1cc(/C=C2\C(=O)Nc3cccnc32)c2ccccc21,-3.63
5,Cc1[nH]c2ccccc2c1CCNCc1ccc(/C=C/C(=O)NO)cc1 [Panobinostat (LBH589)],< -6.7
6,CN(CC[C@@H](Oc1ccc(C(F)(F)F)cc1)c1ccccc1)CC(=O)[O-].[Li+],0.588
7,Clc1ccc(COC(Cn2ccnc2)c2ccc(Cl)cc2Cl)c(Cl)c1 (stereo unspecified) [Miconazole],-1.9
8,Clc1ccc(C(Cn2ccnc2)OCc2c(Cl)cccc2Cl)c(Cl)c1 (stereo unspecified) [Isoconazole nitrate],22.9
9,Clc1ccc(COC(Cn2ccnc2)c2ccc(Cl)cc2Cl)c(Cl)c1 (stereo unspecified) [Miconazole Nitrate],-3.62
10,Clc1ccc(COC(Cn2ccnc2)c2ccc(Cl)cc2Cl)cc1 (stereo unspecified) [Econazole nitrate],5.37
11,COc1ccc(C2(CNC(=O)c3ccc(NC(=O)c4ccco4)cc3)CCOCC2)cc1,-2.6
12,CC(Cc1ccc(O)c(O)c1)(NN)C(=O)O (stereo not drawn) [S-(-)-Carbidopa],-1.01
13,Cc1nccn1CC1CCc2c(c3ccccc3n2C)C1=O (stereo unspecified) [Ondansetron HCl],12.8
14,Nc1cc(Cl)c(NC2=NCCN2)c(Cl)c1 [p-Aminoclonidine hydrochloride],-0.786
15,CNC(=O)CN(CCN(CCN(CC(=O)[O-])CC(=O)NC)CC(=O)[O-])CC(=O)[O-].[Gd+3] [Gadodiamide],< -5.15
16,C#C[C@]1(O)CC[C@H]2[C@@H]3CCc4cc(O)ccc4[C@H]3CC[C@@]21C [Ethinyl Estradiol],0.433
17,C#C[C@]1(O)CC[C@H]2[C@@H]3CCC4=CC(=O)CC[C@@H]4[C@H]3CC[C@@]21C [Norethindrone],6.57
18,C#C[C@]1(O)CC[C@H]2[C@@H]3CCc4cc(OC)ccc4[C@H]3CC[C@@]21C [Mestranol],12.8
19,O=C(Nc1ccc2c(c1)CCN(Cc1ncn[nH]1)C2)c1ccccc1-c1ccc(C(F)(F)F)cc1,2
20,c1ccc2c(c1)CCC[C@H]2Nc1nc2ccccc2[nH]1 [NS8593 hydrochloride],-0.125
21,NC(=O)NO [Hydroxyurea],0.603 ± 0.14
22,CO[C@H]1C[C@@H]2CC[C@@H](C)[C@@](O)(O2)C(=O)C(=O)N2CCCC[C@H]2C(=O)O[C@H]([C@H](C)C[C@@H]2CC[C@@H](O)[C@H](OC)C2)CC(=O)[C@H](C)/C=C(\C)[C@@H](O)[C@@H](OC)C(=O)[C@H](C)C[C@H](C)/C=C/C=C/C=C/1C [Rapamycin (Sirolimus)],-5.74
23,Cc1cc(NC(=O)Nc2ccc(N(C)C)cc2)c2cc(F)cc(F)c2n1,29.4
24,COc1ccc(Cl)cc1NC(=O)Nc1cc(C)nc2ccccc12,-4.52
25,Cc1ccc(F)c(NC(=O)Nc2ccc(-c3cccc4[nH]nc(N)c34)cc2)c1 [Linifanib (ABT-869)],-5.74

# Reference: the supplement of paper PMC6135742
